HIV TAR-Tat – HIV-1 TAR-Tat binding disruption; HIV-1 TAR RNA, Tat peptide displacement FRET; hits give high values; AID 1259389; 0.6% of 100,000 active; z-score (concentration not given with the values); active = z-score of 3 or more in at least 2 runs
CDC25B CDK2 inh – human CDC25B-CDK2/CyclinA binding inhibition. z-score (test concentration not listed). 0.72% of 94,000 active. AID 1259370. HTRF CDC25B-CDK2/CyclinA binding, anti-His/anti-Flag; hits give high values; in the data active = z-score above about 3.2
Hits are given with their value; – = inactive; · = not tested or not shown; ! = not confirmed by another sample. Compounds with a hit are over-represented: about 0.93% of the library has one in this group of screens.

SMILES	HIV TAR-Tat	CDC25B CDK2 inh
O=C1CC(=O)Nc2cc(S(=O)(=O)Nc3ccc(Oc4ccc(Cl)cc4)cc3)ccc2N1	–	·
CCCSC1=C(C#N)C(c2ccc(O)c(OCC)c2)CC(=O)N1 (stereo not drawn)	–	–
CC(=O)c1cc(CC=C(C)C)c(O)c(CC=C(C)C)c1	–	·
COc1cc(O)c2c(c1)C(=O)c1cc(C)cc(O)c1C2=O	–	·
O=c1[nH]c2ccc(NCc3ccc(-c4ccc(F)cc4)o3)cc2[nH]1	–	5.3
O=c1c(O)c(-c2ccc(O)c(O)c2)oc2cc(O)cc(O)c12	28!	–
O=C1c2ccccc2-c2onc3c(N4CCN(CCO)CC4)cc(NCc4ccco4)c1c23	–	–
Fc1ccccc1-n1ncc2c1ncn1nc(-c3ccccc3)nc21	–	–
CCNc1nc2[nH]c(=O)cc(O)c2s1	–	10.6
Cc1nonc1NC(=O)N1CCOCC1	–	–
C=Cc1ccc(Cn2c(C)c(CNCCc3ccco3)c(C(=O)O)c2C)cc1	–	–
CC(C)(C)N[C@H]1CS(=O)(=O)C[C@@H]1S(=O)(=O)c1ccccc1	18.9	–
CCOc1c(Cl)cc(CNc2ncn[nH]2)cc1OC	–	–
Cc1noc(C)c1Cc1ccc(C(=O)NCc2cccs2)o1	–	·
O=C(CCC(=O)N1c2ccccc2NC2=C(C(=O)CCC2)C1c1ccco1)NC1CCCCC1 (stereo not drawn)	3.6	·
CCCCOC(=O)C1=C(C)NC2=C(C(=O)CC(c3ccccc3)C2)C1c1ccco1 (stereo not drawn)	–	–
Oc1ccc2ccccc2c1C1Nc2cccc3cccc(c23)N1	15	–
O=C1CCCc2cc(S(=O)(=O)NCCC3=CCCCC3)ccc2N1	–	·
CCN1C(=O)C2(c3ccccc31)C(C(=O)Nc1cccc(SC)c1)CC1CSCN12 (stereo not drawn)	20	·
CSc1ccccc1NC(=S)Nc1ccc(Cl)cc1	·	–
C=C1[C@H]2CC[C@@]3(C)[C@H](c4ccoc4)OC(=O)C[C@]13O[C@H]1C[C@@H](O)C(C)(C)[C@H](CC(=O)OC)[C@]12C	–	·
CCOC(=O)CSc1nnc(CSc2nc(C)cc(C)n2)n1-c1ccc(Cl)cc1	–	–
Cc1c(C(=O)O)sc2ncnc(NC3CCCCC3)c12	5.98	·
Cc1c(CNCc2cccs2)c(C(=O)O)c(C)n1-c1ccccc1	–	·
CCOC(=O)c1cnc(SCC(=O)NC(C)CC)nc1N (stereo not drawn)	–	·
SMILES	HIV TAR-Tat	CDC25B CDK2 inh
COc1ccc(NC(=O)c2cc(=O)sc3nc4ccccc4n23)cc1	–	·
COc1ccccc1Nc1nc(-c2c(C)nc3ccccn23)cs1	–	–
Cc1oc(-c2cccs2)nc1Cn1nc(C)c2c(C)onc2c1=O	–	·
CCCCOC(=O)c1c(N)n(-c2ccccc2OC)c2nc3ccccc3nc12	·	–
COc1ccc(C2CC(=O)N3CN(Cc4ccco4)CSC3=C2C#N)cc1OC (stereo not drawn)	–	5.5
COc1cccc(C2c3c(-c4ccccc4O)n[nH]c3C(=O)N2Cc2ccncc2)c1 (stereo not drawn)	–	–
N#CC1=C2SCN(c3ccc(F)cc3)CN2C(=O)CC1c1cccc(F)c1 (stereo not drawn)	–	6.44
COC(=O)c1ccc([C@@H]2Nc3ccc(C(=O)O)cc3[C@@H]3C=CC[C@@H]32)cc1	7.4	–
CCOC(=O)c1nc(N2CCN(c3cc(C)ccc3C)CC2)c2c(C)noc2n1	–	·
O=C(Nc1ccccn1)c1cc(-c2cccnc2)nc2ccccc12	–	·
O=C(CN1c2ccccc2NC2=C(C(=O)CCC2)C1c1ccco1)NC1CCCC1 (stereo not drawn)	–	·
COc1ccc(S(=O)(=O)N2CCC(c3nnc(-c4ccccc4OC)o3)CC2)cc1OC	–	–
Cc1c(C(=O)Cn2ccnc2)sc2ccc(Cl)cc12	·	13.6
O=c1cc(-c2ccc(O)c(O)c2)oc2cc(O)cc(O)c12	33	·
Cc1nnc2sc(/C=C/c3ccco3)nn12	11	–
CCc1nnc2c(Nc3ccc(OC)c(Cl)c3)nc3ccccc3n12	–	–
C=C(C)CC(NC(C)c1ccccc1)c1ccco1 (stereo not drawn)	–	–
Cc1cc(C)c(-c2n[nH]c3c2C(c2ccc(Cl)cc2)N(CCO)C3=O)c(O)c1 (stereo not drawn)	–	–
COc1ccc(-c2nnc3c4cc5c(cc4n(Cc4ccccc4F)cc2-3)OCCO5)cc1OC	–	7.32
CC(Cc1ccc(O)c(O)c1)C(C)Cc1ccc(O)c(O)c1 (stereo not drawn)	6.2	·
Cc1cc(C)c(-c2c(NC3CCCCC3)c(=O)c2=O)cc1C	–	·
CNc1nc2[nH]c(=O)cc(O)c2s1	–	–
CCCn1c2ccccc2c2nnc(SC(CC)C(=O)Nc3cc(C)on3)nc21 (stereo not drawn)	–	17
COc1ccc(OC)c2c(C)cc(N3CCN(S(=O)(=O)c4ccc(C)cc4)CC3)nc12	7.84	–
CCOC(=O)c1cnc2ccc(Br)cc2c1Nc1ccc(N(C)C)cc1	7.66	–
SMILES	HIV TAR-Tat	CDC25B CDK2 inh
COc1cccc(C2CC(=O)N3CN(c4ccc(N(C)C)cc4)CSC3=C2C#N)c1 (stereo not drawn)	–	7.2
O=C(O)C1Cc2c([nH]c3ccccc23)CN1 (stereo not drawn)	·	16
Cc1ccc(-c2nn3c(C)nnc3s2)cc1	–	–
COc1cc(Cl)c(NS(=O)(=O)c2ccc3c(c2)NC(=O)CCS3)c(OC)c1	–	·
COc1ccc(Oc2ccc([N+](=O)[O-])c3nonc23)cc1	·	11.6
Cc1ccc(-c2ccccc2)n1-c1cccc2cccnc12	–	–
CN1CCN(c2cc(Nc3ccc4c(c3)OCCO4)c3c4c(onc24)-c2ccccc2C3=O)CC1	–	11
CC(=O)NC1=NN(C(C)=O)C(c2ccc(-c3cccc(C(=O)O)c3)o2)S1 (stereo not drawn)	–	–
O=C1c2ccccc2-c2onc3c(N4CCOCC4)cc(Nc4cccc(F)c4)c1c23	–	–
COc1ccc(-c2cc3c4c(C)n(Cc5ccc6c(c5)OCO6)c(C)c4c(C)nn3c2)cc1	–	–
COCCCNC(=O)Nc1cn(C)c(=O)c2ccccc12	–	·
O=C(Nc1ccc(Sc2nc3ccccc3n3nnnc23)cc1)C1CC1	–	–
O=C(NCc1ccc2c(c1)OCO2)C1CCN(C(=O)c2sccc2-n2cccc2)CC1	·	–
O=C(O)CSCC(=O)Nc1nc(SCc2ccc(Cl)cc2)n[nH]1	·	7
CNC(=O)c1c(NC(=O)c2ccccc2Br)sc2c1CCC2	–	·
O=C1CCCc2cc(S(=O)(=O)N3CCCC(C(=O)NC4CCCc5ccccc54)C3)ccc2N1 (stereo not drawn)	–	·
O=C(c1ccco1)N(c1cc2sc(=O)oc2c2ccccc12)S(=O)(=O)c1ccccc1	–	19
CCc1ccc(S(=O)(=O)Nc2cc3c4c(oc3c3ccccc23)CCCC4=O)cc1	·	18
Clc1cccc(-n2ncc3c(N4CCc5ccccc54)ncnc32)c1	–	·
CC(=O)Nc1ccc(OC(=O)c2cccc(Cl)c2)cc1	·	–
CCN1CCN(C(=O)c2c(C)oc3ncnc(N4CCCCC4)c23)CC1	–	·
O=C(NCCN1CCCC1)C1=Cc2sc3c(c2CS1)CCCC3	–	·
O=C(O)c1ccnc(-c2cc(C(=O)O)ccn2)c1	·	–
COc1nc2ccc(C)cc2cc1-c1noc(-c2ccncc2)n1	–	–
Cc1c(C(=O)O)sc2ncnc(Nc3ccc(C(C)C)cc3)c12	–	·
Fc1cccc(CN=C2Nc3ccccc3NC23CCNCC3)c1	–	·
Oc1cccc(Nc2nc(-c3cccnc3)cs2)c1	–	–
